Drawing on PubChem BioAssay (Tox21), this text covers outcome and Potency for 22 compounds.

Assay [1] can be described thus: qHTS assay to identify small molecule antagonists of the vitamin D receptor (VDR) signaling pathway - cell viability counter screen (AID 743225). Further: nearly all actives have a fitted effect of over 50% in size. The procedure, abridged: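 VDR-bla HEK 293T cells, 4 h pre-incubation at 37C, then compound plus 1-alpha,25-dihydroxyvitamin D3 (3 nM final) for 16 h. After the beta-lactamase FRET read, CellTiter-Glo was added to the same wells; luminescence after 30 min at room temperature.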
A general note: In qHTS, concentration-response curves come from the screen itself.

A short description of assay [2]: qHTS assay to identify small molecule agonists of the NFkB signaling pathway (AID 1159509; active means well fitted curve in the direction sought with a large enough effect in the signal ratio in the repeat runs, not every such curve was filed as active; the % refers to the signal ratio; further: series mostly up to about 61 µM). The method in brief:
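Readout: FRET fluorescence, 405 nm excitation, 460/530 nm emission; beta-lactamase expression disrupts FRET. Cells: ME-180 stably carrying NF-kB-driven bla reporter. Compound exposure 5 hr, 37 C, 5% CO2.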

The nature of assay [3]: qHTS assay to identify small molecule agonists of the NFkB signaling pathway - cell viability counter screen (AID 1159515; calls by dose curve; further: series mostly up to about 61 µM; nearly all actives have a fitted effect of over 55% in size). The procedure, abridged: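 Cells are seeded (2,000 NFkB-bla ME-180 per well), rested overnight, and dosed with DMSO-dissolved compounds for 5 hr at 37 C. Viability is then read by CellTiter-Glo luminescence after 30 min at room temperature.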
Assay [4] is described as follows: qHTS assay to identify small molecule agonists of the endoplasmic reticulum stress response signaling pathway (AID 1159516; active means well fitted activation curve with a large enough effect in the signal ratio in the repeat runs, not every such curve was filed as active; the % refers to the signal ratio). The procedure, abridged: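 Cells are seeded at 1,500 per well and incubated overnight. Compounds in DMSO are added for 5 hr at 37 C, then beta-lactamase FRET substrate for 2 hr at room temperature, and fluorescence at 460 and 530 nm is measured.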

Assay [5] can be described thus: qHTS assay to identify small molecule agonists of the endoplasmic reticulum stress response signaling pathway - cell viability counter screen (AID 1159517; calls by dose curve;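 further: HeLa cells carrying an ER stress response element beta-lactamase reporter; series mostly up to about 61 µM; nearly all actives have a fitted effect of over 50% in size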). The method in brief: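 After overnight attachment, ESRE-bla HeLa cells were treated with Tox21 library compounds for 5 hr. CellTiter-Glo luminescence, read 30 min post-addition at room temperature, reported viability.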

Assay [6] can be described thus: qHTS assay to identify small molecule antagonists of the retinoid-related orphan receptor gamma (ROR-gamma) signaling pathway - cell viability counter screen (AID 1159520). Further: nearly all actives have a fitted effect of over 50% in size. The method in brief: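 Cytotoxicity was read from cellular ATP (CellTiter-Glo luminescence) after 16 hr at 37 C with 1 uM doxycycline induction. The inducer was added 2 hr after compound transfer to Tet-on ROR gamma CHO cells.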

Assay [7] concerns the target Nuclear receptor ROR-gamma (Homo sapiens) (UniProt P51449). The experiment in a line: qHTS assay to identify small molecule antagonists of the retinoid-related orphan receptor gamma (ROR-gamma) signaling pathway (AID 1159521; further: nearly all actives have a fitted effect of over 50% in size; further: potency means the concentration at half of the fitted maximal effect). The method in brief: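 Tet-on RORγ CHO cells carrying a ROR response element–luciferase reporter were pretreated with compounds for 2 h, then induced with 1 uM (final) doxycycline hyclate for 16 h at 37 C. Antagonism was read as decreased ONE-Glo luminescence.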

The nature of assay [8]: qHTS assay to identify small molecule agonists of the AP-1 signaling pathway - cell viability counter screen (AID 1159525; calls by dose curve; further: nearly all actives have a fitted effect of over 55% in size). The procedure, abridged: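 Intracellular ATP by Cell Titer Glo luminescence (30 min, RT) in the same ME-180 AP-1-bla wells after the 5 h compound exposure at 37 °C. Normalised to tetra n-octyl ammonium bromide and DMSO controls.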
Assay [9] is described as follows: qHTS assay to identify small molecule agonists of the AP-1 signaling pathway (AID 1159526; calls by dose curve; further: potency means the concentration at half of the fitted maximal effect).
The nature of assay [10]: qHTS assay to identify small molecule agonists of the RXR signaling pathway - cell viability counter screen (AID 1159529). Further: nearly all actives have a fitted effect of over 50% in size. Further: potency means the concentration at half of the fitted maximal effect. The procedure, abridged:
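RXR-alpha-UAS-bla HEK 293T cells in medium with 2% charcoal-stripped FBS were preincubated 5 hr, then exposed to compounds for 16 hr at 37 C. Viability was read as CellTiter-Glo luminescence after 30 min at room temperature.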

Assay [11] can be described thus: qHTS assay to identify small molecule antagonists of the retinoid acid receptor (RAR) signaling pathway - cell viability counter screen (AID 1159551). Further: nearly all actives have a fitted effect of over 35% in size. The procedure, abridged: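 Cells (C3RL4) are plated, incubated overnight, dosed with compound in DMSO, then given retinol at 1 uM final. After 6 h at 37 C, CellTiter-Glo is added and luminescence read following 30 min at room temperature.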

Assay [12] can be described thus: qHTS assay to identify small molecule antagonists of the retinoic acid receptor (RAR) signaling pathway (AID 1159552; further: nearly all actives have a fitted effect of over 50% in size). The method in brief:
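RARE-luc C3RL4 cells; cpds + 1 uM (final) retinol, 6 hr, 37 C/5% CO2; luciferase reagent, 30 min RT, luminescence readout. Inhibitors of retinol-driven signal scored.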

The nature of assay [13]: qHTS assay to identify small molecule agonists of the retinoic acid receptor (RAR) signaling pathway (AID 1159553). Further: potency means the concentration at half of the fitted maximal effect. The method in brief:
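Seed C3RL4 reporter cells at 1,000 per well and incubate overnight at 37 C. Add compounds in DMSO, incubate 6 hr. Add luciferase reagent, wait 30 min at room temperature, read luminescence.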

The nature of assay [14]: qHTS assay to identify small molecule antagonists of the estrogen related receptor (ERR) signaling pathway - cell viability counter screen (AID 1224818). Further: series mostly up to about 46 µM. The procedure, abridged:
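ERR cells, 2,000/well; 6 h settle at 37 C/5% CO2; compound pin transfer (DMSO); 17.5 h at 37 C; CellTiter-Fluor, 30 min, fluorescence read.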

Assay [15] in a line: qHTS assay to identify small molecule antagonists of the estrogen related receptor signaling pathway with the pleiotropic PPARgamma coactivator (PGC) cell viability counter screen (AID 1224822;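 further: series mostly up to about 46 µM; viability read after 17.5 h compound exposure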). The method in brief:
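Multiplexed viability counter screen run in PGC/ERR cells treated with compounds for 17.5 h at 37 C; live-cell protease signal measured by CellTiter-Fluor fluorescence.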

SMILES strings stand for the structures. Results filed as inconclusive are left out. Unmarked numbers belong to inactive results. Activity calls are given as the source filed them. Unless noted, the call rests on the fitted dose curve; in most records, active means well fitted curve in the direction sought with a large enough effect in the repeat runs; inconclusive means weak or mixed curves; inactive means no such curve, though single readings can be large; an effect the other way counts as inactive or inconclusive.

Regarding `COC(=O)Cc1cccc2ccccc12`, the compound was classed as inactive in [1], in assay [2], in [3], in [4], in assay [5] and in [8]. In addition, in assay [11], the compound was called inactive. Moreover, the Potency entry in assay [6], in [7], in assay [9] and in assay [10] was “inactive” each time.

For `CC(=O)S[C@H](C(=O)N[C@H]1Cc2ccccc2[C@H]2CCC[C@@H](C(=O)O)N2C1=O)C(C)C`, the outcome in assay [1], in [2], in assay [3], in assay [4], in [5] and in assay [8] was inactive. Besides, the call in assay [11] was inactive. The Potency result in [6], in assay [7], in assay [9] and in assay [10] was “inactive” in each case.

With `O=C1c2ccccc2C(=O)C1c1ccc2cc(S(=O)(=O)O)cc(S(=O)(=O)O)c2n1`, the compound was classed as inactive in assay [1], in assay [2], in assay [3], in assay [4], in [5] and in [8]. The outcome in assay [11] was inactive. Moreover, the Potency entry in [6], in assay [7], in [9] and in [10] was “inactive” in each case.

With `Cc1ccc(NC=O)c(C)c1`, the compound was called inactive in assay [1], in assay [2], in assay [3], in [4], in assay [5] and in [8]. Besides, the compound was called inactive in [11]. Moreover, the Potency entry in assay [6], in assay [7], in assay [9] and in [10] was “inactive” in each case.

For the compound `CCC(CC)C(=O)O`, the call in assay [1], in assay [2], in assay [3], in assay [4], in assay [5] and in assay [8] was inactive. Besides, the compound was classed as inactive in [11]. Further, the Potency entry in assay [6], in assay [7], in assay [9] and in assay [10] was “inactive” throughout.

Take `CC(C)=CCCC(C)C=O` (stereo unspecified): the outcome in assay [1], in [2], in assay [3], in assay [4], in assay [5] and in assay [8] was inactive. The outcome in assay [12] was inactive. Further, the Potency result in assay [6], in [7], in assay [9], in [10] and in [13] was “inactive” each time.

As for `O=C(O)CCc1nc2ccccc2[nH]1`, the compound was classed as inactive in assay [1], in assay [2], in [3], in [4], in assay [5] and in [8]. Moreover, in [11], the compound was called inactive. Moreover, the Potency result in [6], in assay [7], in [9], in assay [10] and in [13] was “inactive” in each case.

For `O=C1c2ccccc2C(=O)C1c1ccc2ccccc2n1`, the compound was called inactive in assay [1], in assay [2], in assay [3], in [4], in assay [5] and in [8]. In addition, the outcome in assay [12] was inactive. For the same compound, the Potency result in assay [6], in [7], in [9] and in assay [10] was “inactive” each time. Besides, the Potency in assay [13] was 0.108 µM (active).

`CC(=O)OCC(=O)[C@@]1(O)CC[C@H]2[C@@H]3CCC4=CC(=O)C=C[C@]4(C)[C@@]3(F)[C@@H](O)C[C@@]21C`: the result in assay [1], in [2], in [3], in assay [4], in assay [5] and in [8] was inactive. In assay [11], the result was inactive. Also, the Potency entry in assay [6], in [7], in assay [9] and in assay [10] was “inactive” in each case.

For `O=C(O)c1c2ccccc2cc2ccccc12`, the compound was classed as inactive in assay [1], in assay [2], in [3], in assay [4], in [5] and in [8]. Besides, in assay [11], the compound was called inactive. Moreover, the Potency result in assay [6] and in [10] was “inactive” in each case. Further, the Potency in assay [7] was 13.6 µM (active); in assay [9], 24.5 µM (active).

As for `O=[N+]([O-])c1cccc(I)c1`, the compound was classed as inactive in [1], in assay [2], in assay [3], in assay [4], in assay [5] and in assay [8]. Also, in assay [12], the call was inactive. Further, the Potency entry in assay [6], in assay [7], in assay [9], in [10] and in [13] was “inactive” in each case.

For the compound `Nc1ccc(C(=O)Oc2ccccc2)c(O)c1`, the outcome in assay [1], in [2], in [3], in assay [4], in assay [5] and in [8] was inactive. In [12], the compound was classed as inactive. Also, the Potency result in assay [6], in [7], in assay [9] and in assay [10] was “inactive” each time. For the same compound, in assay [13], the Potency is 3.35 µM (active).

With `CCCC1CCCC(=O)O1` (stereo unspecified), the compound was called inactive in assay [2], in assay [3], in assay [4], in [5], in assay [8] and in assay [12]. The Potency result in assay [6], in assay [7], in assay [9], in assay [10] and in assay [13] was “inactive” throughout.

Take `C=Cc1ccc(C=C)cc1`: the compound was classed as inactive in assay [1], in [2], in assay [3], in [4], in [5] and in assay [8]. Besides, in assay [11], the call was inactive. Besides, the Potency result in assay [6], in assay [7], in assay [9] and in assay [10] was “inactive” in each case.

For the compound `O=C(O)c1cccc(C(=O)O)c1C(=O)O`, the compound was classed as inactive in assay [1], in assay [2], in [3], in [4], in [5] and in assay [8]. Also, the call in assay [11] was inactive. For the same compound, the Potency result in [6], in assay [7], in [9] and in assay [13] was “inactive” throughout. Also, the Potency in [10] is 24.8 µM (active).

As to `C/C(=C\C(C)CC(C)CC(C)C)C1CC(=O)OC1=O` (stereo unspecified), the compound was called inactive in assay [1], in [2], in [3], in assay [4], in [5] and in assay [8]. For the same compound, the call in [11] was inactive. Further, the Potency result in assay [6], in assay [7], in assay [9] and in [10] was “inactive” throughout.

For the compound `Nc1ccc(-c2ccc(F)cc2)cc1`, the result in assay [1], in assay [2], in assay [3], in [4], in [5] and in assay [8] was inactive. For the same compound, in [11], the result was inactive. Further, the Potency entry in assay [6], in assay [7], in assay [9] and in [10] was “inactive” throughout.

In the case of `CC(C)(C(=O)O)c1ccc(C(O)CCCN2CCC(C(O)(c3ccccc3)c3ccccc3)CC2)cc1` (stereo unspecified), the result in assay [1], in assay [2], in [3], in assay [4], in [5] and in assay [8] was inactive. Also, the compound was called inactive in [11], in [14] and in assay [15]. For the same compound, the Potency result in [6], in assay [7], in assay [9] and in assay [10] was “inactive” each time.

In the case of `CC(C)(C)c1cc(C=O)cc(C(C)(C)C)c1O`, the call in [1], in [2], in assay [3], in [4], in assay [5] and in assay [8] was inactive. In [11], the result was inactive. Further, the Potency result in assay [6], in [7], in assay [9] and in assay [10] was “inactive” throughout.

As to `C/C(=C(\CCO)SS/C(CCO)=C(\C)N(C=O)Cc1cnc(C)nc1N)N(C=O)Cc1cnc(C)nc1N`, the result in assay [1], in [2], in [3], in [4], in [5] and in assay [8] was inactive. In addition, the outcome in assay [11] was inactive. Besides, the Potency entry in [6], in [7], in assay [9], in assay [10] and in assay [13] was “inactive” in each case.

As to `CC1(C)CC(=O)CC(C)(C)N1`, the compound was called inactive in assay [1], in assay [2], in assay [3], in [4], in assay [5] and in assay [8]. For the same compound, the result in assay [11] was inactive. In addition, the Potency result in assay [6], in [7], in assay [9] and in [10] was “inactive” each time.

`O=P(c1ccccc1)(c1ccccc1)c1ccccc1`: the result in assay [1], in assay [2], in assay [3], in [4], in assay [5] and in [8] was inactive. For the same compound, in assay [11], the result was inactive. Also, the Potency entry in assay [6], in assay [7], in assay [9] and in [10] was “inactive” throughout.
